A selection: hits, their analogues and other compounds. The true share with any hit is near 5.9%.
ABHD5-PLIN5 inh: ABHD5-PLIN5 protein interaction inhibition. Q00G26+Q8WTS1. Split G. princeps luciferase complementation, luminescence, 4 h. inhibition, % at 4 µM. actives 0.78% (n = 360,000);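 active means inhibition above the mean inhibition across every tested compound plus 3 SD, cut at about 22% in these data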
Rtt109 Vps75: C. albicans Rtt109 histone acetyltransferase inhibition | inhibition, % at 34.9 µM | actives 0.16% (n = 330,000) | purified Rtt109/Vps75, ThioGlo CoA-SH fluorescence, 4 h;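 active means inhibition of at least 50% in every replicate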
Target sequence (Q5AAJ8 whole entry, looked up): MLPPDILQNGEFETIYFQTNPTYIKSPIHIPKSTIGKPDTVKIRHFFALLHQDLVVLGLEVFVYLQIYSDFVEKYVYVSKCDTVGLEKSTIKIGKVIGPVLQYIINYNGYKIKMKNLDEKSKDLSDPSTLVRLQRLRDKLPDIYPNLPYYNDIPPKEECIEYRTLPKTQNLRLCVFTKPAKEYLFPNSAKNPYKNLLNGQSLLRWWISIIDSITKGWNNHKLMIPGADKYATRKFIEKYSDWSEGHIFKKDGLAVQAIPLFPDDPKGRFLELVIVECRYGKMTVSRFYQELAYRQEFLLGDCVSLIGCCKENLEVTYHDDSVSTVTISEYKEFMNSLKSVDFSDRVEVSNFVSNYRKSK
ALR H2O2 inh: inhibitors of human sulfhydryl oxidase ALR. P55789. actives 3.8% (n = 290,000). inhibition, % (concentration not given with the values). purified ALR, DTT oxidation, H2O2 HRP-luminol luminescence;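 active means mean replicate inhibition above about 79%, with every replicate also reaching it, limit read from the data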
Target sequence (P55789 whole entry, looked up): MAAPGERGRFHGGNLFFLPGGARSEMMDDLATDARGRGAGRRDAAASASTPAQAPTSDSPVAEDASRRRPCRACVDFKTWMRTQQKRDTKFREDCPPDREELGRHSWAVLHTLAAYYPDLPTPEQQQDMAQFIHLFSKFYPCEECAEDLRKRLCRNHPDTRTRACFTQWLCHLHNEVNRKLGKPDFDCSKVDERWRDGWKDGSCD
rCAG binder: r(CAG) repeat RNA binding; TO-PRO-1 dye displacement fluorescence; inhibition, % at 3 µM; actives 1.3% (n = 370,000);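 active means inhibition above the plate cutoff, the mean of all test compounds on that plate plus 3 SD, cut at about 35% in these data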;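 further: higher means more dye released from RNA so lower well fluorescence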
LANA-H2B inh: blocks KSHV LANA binding to histone H2A/H2B; inhibition, % (no concentration beside the values); Q9QR71; actives 0.6% (n = 320,000); AID 2629; cell-free LANA-H2A/H2B peptide, fluorescence polarization; in the data active means inhibition mostly above about 10%, no sharp cut-off; inactive means mostly below about 6.7%
PRMT1 FP inh: inhibitors of human PRMT1; Q99873; recombinant PRMT1, activity-based probe fluorescence polarization; inhibition, % at 2.79 µM; actives 1.3% (n = 370,000);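 active means inhibition above about 21% made by adding two undisclosed values, limit read from the data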
Hits are given with their value; n = inactive; u = inconclusive; x = not tested or not shown; + = active, no number.

SMILES | ABHD5-PLIN5 inh | Rtt109 Vps75 | ALR H2O2 inh | rCAG binder | LANA-H2B inh | PRMT1 FP inh
COc1cc(NS(=O)(=O)c2ccc(N/C=C\C(=O)c3ccc(C)cc3)cc2)nc(OC)n1 | n | n | n | n | n | n
Cc1ccc2c(CC(=O)Nc3ccc4nc(N5CCOCC5)sc4c3)coc2c1 | n | x | x | n | x | n
Cn1ccnc1SCC(=O)Nc1ccc2c(c1)COC2=O | n | n | 99.2 | n | n | n
C=CCc1cccc(CNc2ccc(Br)cc2)c1O | n | n | 98 | n | n | n
CC(C)C[C@H]1COc2cccc(F)c2S(=O)(=O)N1Cc1cn(CCC2OCCCO2)nn1 | x | x | x | n | x | n
CCCNC(=O)c1cc2c3ccccc3n(C)c2s1 | n | n | 99.4 | n | n | n
CCN(c1ccccc1)S(=O)(=O)c1nnc(NC(=O)c2ccco2)s1 | n | n | n | n | n | n
O=C1C(=O)N(CCN2CCOCC2)C(c2ccncc2)/C1=C(/O)c1ccc2c(c1)OCO2 (centres undefined) | n | x | n | n | n | n
Cc1ccc(C(=O)CSc2ncnc3ccccc23)o1 | n | n | 99 | n | n | n
Cn1nc(C(C)(C)C)cc1N1C(=O)CCC1(C)C(=O)NC1CCCCC1 (centres undefined) | n | x | x | n | x | n
O=C(Nc1ccc(S(=O)(=O)Nc2nccs2)cc1)c1cccc(F)c1 | n | n | n | n | n | n
Nc1ccc(N)c(C(=O)O)c1 | n | n | n | x | -0.2 | x
CSCCC(C(=O)NC(C)(C)C)n1c(-c2ccc3c(c2)OCO3)nc2ccccc21 (centres undefined) | n | x | x | n | x | n
CC(C)C[C@H](NC(=O)NC(C)C)C(=O)O | n | n | n | n | 16 | n
O=C(CSc1nncn1-c1ccccc1)Nc1ccc(N2CCOCC2)cc1 | n | n | 99 | n | n | n
O=C1/C(=C/c2ccc(O)cc2)SC(=S)N1CC1CCCO1 (centres undefined) | n | n | 99 | n | n | n
COc1ccc(C(C)(NC(C)=O)c2nc(-c3cnc4ccccc4c3)cs2)cc1 (centres undefined) | n | x | x | n | x | n
CCCc1nc(SCC(=O)Nc2ccc(N3CCOCC3)cc2)c2ccccc2n1 | n | n | 98.5 | n | n | n
N#Cc1c(N)nc2c(c1-c1ccco1)CCCCC2 | n | n | n | n | n | n
COc1cc(OC)c(OC)cc1/C=N/n1c(COc2ccccc2)n[nH]c1=S | n | n | n | n | n | n
CC(C)c1nnc(NC(=O)c2cccs2)s1 | n | n | n | n | n | 25
CCc1nc(SCC(=O)N2CCCC2)c2ccccc2n1 | n | n | 92 | n | n | n
N#CC1=C(N)Oc2n[nH]c(-c3ccc(F)cc3)c2C1c1cccnc1 (centres undefined) | n | n | x | n | x | n
Clc1ccc(OCCN2CCOCC2)cc1Cl | n | n | n | n | 17 | n
O=C(CSc1nc2ccccc2s1)N1CCN(C(=O)c2ccco2)CC1 | n | n | 99 | n | n | n
SMILES | ABHD5-PLIN5 inh | Rtt109 Vps75 | ALR H2O2 inh | rCAG binder | LANA-H2B inh | PRMT1 FP inh
CC(C)[C@H](NC(=O)c1c(F)cccc1F)C(=O)OCC(=O)NC(=O)NC1CCCC1 | n | n | n | n | 14.0 | n
C=CCn1c(SCC(=O)Nc2nc(C)cs2)nnc1C(CO)NC(=O)c1ccccc1 (centres undefined) | n | n | 85 | n | n | n
Cc1cccc(/C=N/n2c(-c3ccccc3)n[nH]c2=S)c1O | n | n | 90.7 | n | n | n
Nc1cc(=O)[nH]c(SCC(=O)Nc2ccc3c(c2)CCC3)n1 | n | n | 90 | n | n | n
O=c1n(CCCN2CCN(c3cccc(Cl)c3)CC2)nc2ccccn12 | n | n | 93 | n | n | n
COc1ccc(C2Nc3ccccc3C(=O)N2Cc2ccco2)cc1COc1c(C)cc(NC(C)=O)cc1C (centres undefined) | x | x | x | x | x | n
Cc1ccc(S(=O)(=O)NCCc2nnc3ccc(SCC(=O)Nc4nc(C)cs4)nn23)cc1 | n | u | 98 | n | n | n
Nn1c(SCC(=O)Nc2nccs2)nnc1C1CC1 | n | n | 99 | n | n | n
COc1ccccc1/C=C/C(=O)NNC(=O)c1cc(C)oc1C | n | n | x | n | x | n
COc1cccc(C2c3[nH]c4ccccc4c3C[C@H]3C(=O)N(c4ccccc4C(=O)N4CCC(C(=O)O)CC4)C(=O)N23)c1 (some centres undefined) | n | n | 98 | n | n | n
COc1ccc(CNC(=O)CSc2nc3ccc(N)cc3s2)cc1 | n | n | 98.3 | n | n | n
CCC(CC)C(=O)N(C)c1c(C)nc2c(OCc3ccc(F)c(F)c3)cccn12 | n | x | x | n | x | n
Cc1cccn2cc(CNc3ccccc3)nc12 | n | n | 98 | n | n | n
CCN1CCC(N2CCN(c3ccc(F)cc3)CC2)CC1 | n | n | 97 | n | n | n
C(=N\n1cnnc1)/c1ccc(N2CCOCC2)cc1 | n | n | n | n | n | n
COc1ccccc1Nc1c2c(nc3ccccc13)CCC2 | n | n | 99 | n | n | n
O=C1OC(c2ccc(Cl)cc2)/C(=C(/O)c2ccccc2)C1=O (centres undefined) | 22.7 | n | 97.2 | n | n | n
CCn1c(CSc2nc3ccccc3s2)nnc1SCC(=O)c1ccc(O)c(O)c1 | n | n | 98 | n | n | n
Cc1ccc(C(=O)NCC(c2ccco2)N2CCc3ccccc32)cc1 (centres undefined) | n | n | 77 | n | n | n
CC1=NN(C(=O)c2ccc(Cl)cc2)C(O)(c2ccccc2)C1 (centres undefined) | n | n | n | n | 9.9 | n
O=C(COc1ccc(Br)cc1Cl)NC(=S)N1CCc2ccccc21 | n | x | n | n | n | n
O=C(NC1CCCCN(Cc2ccc(Cl)cc2)C1=O)c1cccc2nsnc12 (centres undefined) | x | x | x | n | x | n
CCN(c1ccccc1)S(=O)(=O)c1ccc(OC)c(NC(=O)CN(C)C)c1 | n | n | n | n | 94 | n
Oc1ccc(/C=N/Nc2nc(N3CCCC3)nc(N3CCCC3)n2)cc1O | n | n | 98.9 | n | n | n
Cc1cccn2cc(-c3cccc(S(=O)(=O)N4CCOCC4)c3)nc12 | n | n | 96 | n | n | n
CCN(CC)S(=O)(=O)c1cccc(C(=O)N/N=C/c2ccc(OC)c(O)c2)c1 | n | n | 97 | n | n | n
Cc1ccc2c(CC(=O)N3CCN(S(=O)(=O)c4ccccc4)CC3)coc2c1 | n | n | x | n | x | n

Source: PubChem BioAssay
